Test results taken from PubChem BioAssay AID1835 (Johns Hopkins Ion Channel Center, 2009).
Screen size: about 2,400 compounds; about 750 (31%) were called active. The list shows a part of the results. Unmarked numbers belong to inactive results.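 The calls were made as follows: active = median signal gain over dofetilide-blocked control wells reaching their mean plus 3 SD, so readout 1 at least 0; inactive = the rest.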

Target: Voltage-gated inwardly rectifying potassium channel KCNH2 (Homo sapiens) (UniProt Q12809)
Experiment: modulators restoring hERG flux under dofetilide – cell-based, thallium flux, duplicate retest, dofetilide IC70, confirmation (AID 1835)
Settings: hERG cell line, FluxOR thallium flux, dofetilide-blocked; at 10 µM; active compounds read high

Chain of Voltage-gated inwardly rectifying potassium channel KCNH2 (Homo sapiens) (Q12809 whole entry, looked up): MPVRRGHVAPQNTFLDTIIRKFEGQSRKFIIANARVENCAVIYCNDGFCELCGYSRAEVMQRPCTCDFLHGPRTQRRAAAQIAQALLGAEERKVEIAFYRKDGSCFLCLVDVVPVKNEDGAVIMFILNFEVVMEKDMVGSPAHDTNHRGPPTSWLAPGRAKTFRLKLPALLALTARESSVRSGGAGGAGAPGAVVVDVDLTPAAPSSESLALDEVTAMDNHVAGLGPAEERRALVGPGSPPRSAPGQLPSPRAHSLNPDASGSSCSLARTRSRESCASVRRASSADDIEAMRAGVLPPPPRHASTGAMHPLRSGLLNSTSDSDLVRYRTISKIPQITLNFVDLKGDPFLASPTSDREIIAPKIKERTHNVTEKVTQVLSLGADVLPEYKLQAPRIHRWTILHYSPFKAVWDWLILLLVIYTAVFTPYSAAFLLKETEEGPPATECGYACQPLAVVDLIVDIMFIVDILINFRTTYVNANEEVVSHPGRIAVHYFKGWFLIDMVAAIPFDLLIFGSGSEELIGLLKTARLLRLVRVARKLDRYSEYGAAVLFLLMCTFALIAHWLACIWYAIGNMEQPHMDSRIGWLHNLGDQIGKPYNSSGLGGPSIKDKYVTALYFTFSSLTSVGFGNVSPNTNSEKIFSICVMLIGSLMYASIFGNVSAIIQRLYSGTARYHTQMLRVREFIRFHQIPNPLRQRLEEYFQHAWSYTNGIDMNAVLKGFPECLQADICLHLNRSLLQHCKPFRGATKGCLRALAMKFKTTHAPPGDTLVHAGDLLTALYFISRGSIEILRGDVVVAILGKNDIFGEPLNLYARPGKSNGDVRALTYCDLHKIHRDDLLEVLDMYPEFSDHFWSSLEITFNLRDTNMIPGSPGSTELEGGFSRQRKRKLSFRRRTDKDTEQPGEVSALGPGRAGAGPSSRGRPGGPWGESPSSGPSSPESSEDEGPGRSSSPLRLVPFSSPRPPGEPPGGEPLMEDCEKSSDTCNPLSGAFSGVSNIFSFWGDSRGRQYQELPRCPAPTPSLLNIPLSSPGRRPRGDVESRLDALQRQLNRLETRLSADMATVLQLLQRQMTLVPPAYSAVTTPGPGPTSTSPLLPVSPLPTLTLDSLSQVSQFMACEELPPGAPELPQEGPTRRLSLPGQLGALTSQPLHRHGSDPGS

| Structure (SMILES) | activity increase over dofetilide control, less the hit threshold |
| --- | --- |
| Cc1cc(NC(=O)/C(C#N)=C/c2ccco2)n(-c2ccccc2)n1 | -12% |
| COc1ccc(NC(=O)CC23CC4CC(CC(C4)C2)C3)cn1 | -17% |
| Cc1ccc(C(=O)CC(=O)c2ccc(C)cc2O)cc1 | -1% |
| CCCn1c(CC)nc([N+](=O)[O-])c1S(=O)(=O)c1ccccc1 | 3% (active) |
| COc1ccc2nc(/N=C/c3c(C)[nH]n(-c4ccc(C)cc4)c3=O)sc2c1 | 62% (active) |
| CCOC(=O)c1ccc(Oc2cc(C)nc(SC)n2)cc1 | 10% (active) |
| O=C(C[n+]1ccccc1)N/N=C/c1ccc(Cl)c(Cl)c1 | -13% |
| CN(C(=S)NC(=O)c1ccc(F)cc1)C1CCCCC1 | 6% (active) |
| CCN(Cc1ccc(OC)c(F)c1)C(=O)C1CCCO1 (configuration not stated) | -3% |
| Cc1ccc(Cn2c(=S)[nH]c3ccccc3c2=O)cc1 | 3% (active) |
| O=C(NCc1cccs1)C1CCC(CNS(=O)(=O)c2cccs2)CC1 (configuration not stated) | -16% |
| COc1ccccc1C(=O)NNC(=O)C(=O)Nc1ccc(C)c(Cl)c1 | 99% (active) |
| CC(C)n1c(=S)[nH]c2scc(-c3cccs3)c2c1=O | 79% (active) |
| CN(Cc1ccsc1)C(=O)CCc1nnc(Cc2c[nH]c3ccccc23)o1 | -8% |
| Cc1ccc(NS(=O)(=O)c2cn(C)c(=O)n(C)c2=O)c(C)c1 | 0% (active) |
| CC(=O)c1n[nH]nc1NC(=O)c1ccccc1 | -1% |
| O=[N+]([O-])c1cccnc1Sc1n[nH]c(-c2ccc(Cl)cc2)n1 | -14% |
| COc1ccc2c(c1)O[C@@H](c1cccc(C(F)(F)F)c1)[C@H](OC(=O)NCCc1ccc(OC)c(OC)c1)C2=O | 3% (active) |
| Cc1cc(NC(=O)CSc2nnc(Nc3ccccc3)s2)no1 | -11% |
| CC(C1CC2CCC1C2)n1c(-c2cccs2)n[nH]c1=S (configuration not stated) | -4% |
| Nc1nc2n(n1)C(=O)CC(c1ccc(Cl)cc1)N2 (configuration not stated) | -10% |
| Cc1ccc(S(=O)(=O)n2cnc3ccccc32)c(C)c1 | -13% |
| Cn1ncc2c(O/N=C(\N)c3ccc(C(F)(F)F)cc3)ncnc21 | -15% |
| O=C(NCc1cccs1)C1CC(c2ccc(F)cc2)=NO1 (configuration not stated) | -24% |
| CSc1nc(=S)cc(C)[nH]1 | 5% (active) |
| Cc1ccc(C2c3c(-c4ccccc4O)n[nH]c3C(=O)N2Cc2ccncc2)cc1 (configuration not stated) | -3% |

| Structure (SMILES) | activity increase over dofetilide control, less the hit threshold |
| --- | --- |
| Cc1csc(NC(=S)NC(=O)c2ccccc2)n1 | 10% (active) |
| CCC[C@H]1COCCS(=O)(=O)N1Cc1ccc(Br)cc1 | -4% |
| COc1ccc(-c2cc(C(=O)N3CCCC3)no2)cc1OC | 0% |
| O=C(NC(=S)N1CCN(Cc2ccc3c(c2)OCO3)CC1)c1ccc(Cl)cc1 | 21% (active) |
| O=C(CCN1C(=O)/C(=C\C=C\c2ccccc2)SC1=S)Nc1ccc(C(=O)O)cc1 | 26% (active) |
| COc1ccc(N2CCN(CC(O)COc3ccc(F)cc3)CC2)cc1 (configuration not stated) | -8% |
| CC1=C(C)CS(=O)N(c2ccc(S(N)(=O)=O)cc2)C1 (configuration not stated) | -3% |
| COC(=O)Sc1nnc(-c2ccc(Br)cc2)o1 | -2% |
| COc1ccc(C(=O)NC(=S)N(Cc2ccccc2)Cc2ccccc2)cc1 | 43% (active) |
| CSC1=C(C#N)C(CC(C)C)C2=C(CCCC2=O)N1 (configuration not stated) | -12% |
| O=c1c(-c2ccccc2)[n+]([O-])c2ccccc2n1O | -10% |
| O=C(NC(=S)Nc1ccccc1Cl)c1csnn1 | 79% (active) |
| CC(C)(C)c1csc(NNC(=O)c2ccc(Cl)cc2)n1 | -3% |
| Oc1ccc(/C=N/Nc2nccnc2Cl)c(O)c1 | 8% (active) |
| Cc1nc2scc(C)n2c(=O)c1S(=O)(=O)Nc1ccc(N2CCOCC2)cc1 | -7% |
| CCOC(=O)c1sc(NC(=O)c2ccccc2C(=O)O)c(C(=O)OCC)c1C | -4% |
| Nn1c(SCC(=O)Nc2ccccc2F)nnc1C1CCCCC1 | -10% |
| Cc1ccc2cc(CN(CCCN(C)C)C(=S)NCc3ccccc3)c(=O)[nH]c2c1C | -19% |
| CC(C)(C)C(=O)NC(=S)N1CCOCC1 | 3% (active) |
| CCCOc1ccc(C2NC(=S)NC(c3ccccc3)=C2C(=O)Nc2ccc(C)cc2)cc1OC (configuration not stated) | -5% |
| COc1ccc(-c2cn3nc(SCC(=O)NC4CCCCC4)ccc3n2)cc1 | -2% |
| O=C(NCc1ccco1)c1ccc(OCC2CCCO2)cc1 (configuration not stated) | -22% |
| O=C1NC(=O)/C(=C/c2cc3c(cc2Br)OCO3)S1 | -17% |
| COc1ccc(-n2c(O)c(/C=C3\C=Nc4ccccc43)c(=O)[nH]c2=O)cc1 | 21% (active) |
| CCOc1cccc(/C=N/NC(=O)c2ccc3c(c2)OCCO3)c1O | -10% |
| Cc1ccc(/C=N/NC(=O)c2cc3ccccc3cc2O)o1 | 37% (active) |
